# Measurements taken from the supplement of paper PMC4466140.
# B1: unnamed (peptide)
# chain: TTNRGPPPLPPRANV
# Biological target: AgAbp1
# Assay: SPOT peptide array binding signal intensity (averaged, normalized) (arbitrary units (background-subtracted, floor 0; scale differs between SH3 domains)); higher = stronger binding of the SH3 domain to the peptide
# Outline: (§1)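 GST-SH3 fusions from four yeast species, purified on glutathione Sepharose, were incubated at 10 μg/ml overnight at 4°C on membranes of synthetic 15-mer peptides in which cysteines were replaced with serines. Binding signal is the normalized, background-subtracted spot intensity averaged over replicates, in domain-specific arbitrary units.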
row,Binder,SPOT peptide array binding signal intensity
1,B1,2

# Biological target: AgBbc1
# Assay: as above
# Outline: as §1
row,Binder,SPOT peptide array binding signal intensity
1,B1,301

# Biological target: AgBem1-D1
# Assay: as above
# Outline: as §1
row,Binder,SPOT peptide array binding signal intensity
1,B1,53.5

# Biological target: AgBzz1-D1
# Assay: as above
# Outline: as §1
row,Binder,SPOT peptide array binding signal intensity
1,B1,385

# Biological target: AgBzz1-D2
# Assay: as above
# Outline: as §1
row,Binder,SPOT peptide array binding signal intensity
1,B1,144

# Biological target: AgCyk3
# Assay: as above
# Outline: as §1
row,Binder,SPOT peptide array binding signal intensity
1,B1,6

# Biological target: AgFus1
# Assay: as above
# Outline: as §1
row,Binder,SPOT peptide array binding signal intensity
1,B1,≤ 0

# Biological target: AgHof1
# Assay: as above
# Outline: as §1
row,Binder,SPOT peptide array binding signal intensity
1,B1,398

# Biological target: AgHse1
# Assay: as above
# Outline: as §1
row,Binder,SPOT peptide array binding signal intensity
1,B1,35.5

# Biological target: AgLsb1
# Assay: as above
# Outline: as §1
row,Binder,SPOT peptide array binding signal intensity
1,B1,513

# Biological target: AgLsb4
# Assay: as above
# Outline: as §1
row,Binder,SPOT peptide array binding signal intensity
1,B1,4310

# Biological target: AgMyo5
# Assay: as above
# Outline: as §1
row,Binder,SPOT peptide array binding signal intensity
1,B1,394

# Biological target: AgNbp2
# Assay: as above
# Outline: as §1
row,Binder,SPOT peptide array binding signal intensity
1,B1,4.5

# Biological target: AgRvs167
# Assay: as above
# Outline: as §1
row,Binder,SPOT peptide array binding signal intensity
1,B1,1710

# Biological target: AgSho1
# Assay: as above
# Outline: as §1
row,Binder,SPOT peptide array binding signal intensity
1,B1,≤ 0

# Biological target: AgSla1-D1-D2
# Assay: as above
# Outline: as §1
row,Binder,SPOT peptide array binding signal intensity
1,B1,≤ 0

# Biological target: AgSla1-D3
# Assay: as above
# Outline: as §1
row,Binder,SPOT peptide array binding signal intensity
1,B1,4

# Biological target: CaAbp1-D1
# Assay: as above
# Outline: as §1
row,Binder,SPOT peptide array binding signal intensity
1,B1,19

# Biological target: CaAbp1-D2
# Assay: as above
# Outline: as §1
row,Binder,SPOT peptide array binding signal intensity
1,B1,≤ 0

# Biological target: CaBbc1
# Assay: as above
# Outline: as §1
row,Binder,SPOT peptide array binding signal intensity
1,B1,590

# Biological target: CaBem1-D1
# Assay: as above
# Outline: as §1
row,Binder,SPOT peptide array binding signal intensity
1,B1,28

# Biological target: CaBzz1-D1
# Assay: as above
# Outline: as §1
row,Binder,SPOT peptide array binding signal intensity
1,B1,6090

# Biological target: CaBzz1-D2
# Assay: as above
# Outline: as §1
row,Binder,SPOT peptide array binding signal intensity
1,B1,2120

# Biological target: CaCyk3
# Assay: as above
# Outline: as §1
row,Binder,SPOT peptide array binding signal intensity
1,B1,10.5

# Biological target: CaFus1
# Assay: as above
# Outline: as §1
row,Binder,SPOT peptide array binding signal intensity
1,B1,22.5

# Biological target: CaHof1
# Assay: as above
# Outline: as §1
row,Binder,SPOT peptide array binding signal intensity
1,B1,101

# Biological target: CaHse1
# Assay: as above
# Outline: as §1
row,Binder,SPOT peptide array binding signal intensity
1,B1,73

# Biological target: CaLsb1
# Assay: as above
# Outline: as §1
row,Binder,SPOT peptide array binding signal intensity
1,B1,9

# Biological target: CaLsb4
# Assay: as above
# Outline: as §1
row,Binder,SPOT peptide array binding signal intensity
1,B1,4530

# Biological target: CaMyo5
# Assay: as above
# Outline: as §1
row,Binder,SPOT peptide array binding signal intensity
1,B1,6.25

# Biological target: CaNbp2
# Assay: as above
# Outline: as §1
row,Binder,SPOT peptide array binding signal intensity
1,B1,35

# Biological target: CaRvs167
# Assay: as above
# Outline: as §1
row,Binder,SPOT peptide array binding signal intensity
1,B1,1980

# Biological target: CaRvs167-3
# Assay: as above
# Outline: as §1
row,Binder,SPOT peptide array binding signal intensity
1,B1,≤ 0

# Biological target: CaSho1
# Assay: as above
# Outline: as §1
row,Binder,SPOT peptide array binding signal intensity
1,B1,0.5

# Biological target: CaSla1-D1-D2
# Assay: as above
# Outline: as §1
row,Binder,SPOT peptide array binding signal intensity
1,B1,436

# Biological target: CaSla1-D3
# Assay: as above
# Outline: as §1
row,Binder,SPOT peptide array binding signal intensity
1,B1,1.5

# Biological target: ScAbp1
# Assay: as above
# Outline: as §1
row,Binder,SPOT peptide array binding signal intensity
1,B1,12

# Biological target: ScBbc1
# Assay: as above
# Outline: as §1
row,Binder,SPOT peptide array binding signal intensity
1,B1,74

# Biological target: ScBem1-D1
# Assay: as above
# Outline: as §1
row,Binder,SPOT peptide array binding signal intensity
1,B1,6

# Biological target: ScBzz1-D1
# Assay: as above
# Outline: as §1
row,Binder,SPOT peptide array binding signal intensity
1,B1,144

# Biological target: ScBzz1-D2
# Assay: as above
# Outline: as §1
row,Binder,SPOT peptide array binding signal intensity
1,B1,8

# Biological target: ScCyk3
# Assay: as above
# Outline: as §1
row,Binder,SPOT peptide array binding signal intensity
1,B1,1

# Biological target: ScFus1
# Assay: as above
# Outline: as §1
row,Binder,SPOT peptide array binding signal intensity
1,B1,≤ 0

# Biological target: ScHof1
# Assay: as above
# Outline: as §1
row,Binder,SPOT peptide array binding signal intensity
1,B1,272

# Biological target: ScHse1
# Assay: as above
# Outline: as §1
row,Binder,SPOT peptide array binding signal intensity
1,B1,21.5

# Biological target: ScLsb1
# Assay: as above
# Outline: as §1
row,Binder,SPOT peptide array binding signal intensity
1,B1,576

# Biological target: ScLsb2
# Assay: as above
# Outline: as §1
row,Binder,SPOT peptide array binding signal intensity
1,B1,583

# Biological target: ScLsb3
# Assay: as above
# Outline: as §1
row,Binder,SPOT peptide array binding signal intensity
1,B1,6820

# Biological target: ScLsb4
# Assay: as above
# Outline: as §1
row,Binder,SPOT peptide array binding signal intensity
1,B1,3960

# Biological target: ScMyo3
# Assay: as above
# Outline: as §1
row,Binder,SPOT peptide array binding signal intensity
1,B1,492

# Biological target: ScMyo5
# Assay: as above
# Outline: as §1
row,Binder,SPOT peptide array binding signal intensity
1,B1,277

# Biological target: ScNbp2
# Assay: as above
# Outline: as §1
row,Binder,SPOT peptide array binding signal intensity
1,B1,43

# Biological target: ScPex13
# Assay: as above
# Outline: as §1
row,Binder,SPOT peptide array binding signal intensity
1,B1,2050

# Biological target: ScRvs167
# Assay: as above
# Outline: as §1
row,Binder,SPOT peptide array binding signal intensity
1,B1,2870

# Biological target: ScSho1
# Assay: as above
# Outline: as §1
row,Binder,SPOT peptide array binding signal intensity
1,B1,128

# Biological target: ScSla1-D1-D2
# Assay: as above
# Outline: as §1
row,Binder,SPOT peptide array binding signal intensity
1,B1,255

# Biological target: ScSla1-D3
# Assay: as above
# Outline: as §1
row,Binder,SPOT peptide array binding signal intensity
1,B1,15.2

# Biological target: SpAbp1-D1
# Assay: as above
# Outline: as §1
row,Binder,SPOT peptide array binding signal intensity
1,B1,41.5

# Biological target: SpBbc1
# Assay: as above
# Outline: as §1
row,Binder,SPOT peptide array binding signal intensity
1,B1,106

# Biological target: SpBzz1-D1
# Assay: as above
# Outline: as §1
row,Binder,SPOT peptide array binding signal intensity
1,B1,3230

# Biological target: SpBzz1-D2
# Assay: as above
# Outline: as §1
row,Binder,SPOT peptide array binding signal intensity
1,B1,11

# Biological target: SpCyk3
# Assay: as above
# Outline: as §1
row,Binder,SPOT peptide array binding signal intensity
1,B1,16

# Biological target: SpHof1
# Assay: as above
# Outline: as §1
row,Binder,SPOT peptide array binding signal intensity
1,B1,15.2

# Biological target: SpHof1-2
# Assay: as above
# Outline: as §1
row,Binder,SPOT peptide array binding signal intensity
1,B1,42.8

# Biological target: SpHof1-3
# Assay: as above
# Outline: as §1
row,Binder,SPOT peptide array binding signal intensity
1,B1,344

# Biological target: SpHse1
# Assay: as above
# Outline: as §1
row,Binder,SPOT peptide array binding signal intensity
1,B1,≤ 0

# Biological target: SpLsb1
# Assay: as above
# Outline: as §1
row,Binder,SPOT peptide array binding signal intensity
1,B1,1680

# Biological target: SpLsb4
# Assay: as above
# Outline: as §1
row,Binder,SPOT peptide array binding signal intensity
1,B1,4080

# Biological target: SpMyo1
# Assay: as above
# Outline: as §1
row,Binder,SPOT peptide array binding signal intensity
1,B1,853

# Biological target: SpNbp2
# Assay: as above
# Outline: as §1
row,Binder,SPOT peptide array binding signal intensity
1,B1,≤ 0

# Biological target: SpPex13
# Assay: as above
# Outline: as §1
row,Binder,SPOT peptide array binding signal intensity
1,B1,7

# Biological target: SpRvs167
# Assay: as above
# Outline: as §1
row,Binder,SPOT peptide array binding signal intensity
1,B1,2550

# Biological target: SpSla1-D1-D2
# Assay: as above
# Outline: as §1
row,Binder,SPOT peptide array binding signal intensity
1,B1,1

# Biological target: SpSla1-D3
# Assay: as above
# Outline: as §1
row,Binder,SPOT peptide array binding signal intensity
1,B1,≤ 0
